Calls of active or inactive are those of the source. Unless noted, the rule behind the calls is not given here.
Assays:
[1] = system: Wnt5a (protein binding on small-molecule microarray); experiment: Wnt5a binders on small-molecule microarray, primary screen, biophysical, 635/667 nm fluorescence (AID 1142); conditions: 635 nm fluorescence, higher = more signal;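 note: fluorescence read at 667 nm with signal to noise per printed feature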
[2] = cell viability in Huh7 cells, primary screen, cytotoxicity control for HCV replication inhibitor project, CellTiter-Glo luminescence, basal, 48 h (AID 1143); conditions: Huh7 HCV replicon, higher = more signal, called active from +8 up or from −8 down;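 note: Huh7 hepatoma cells carrying a hepatitis C replication reporter with no stimulus; test concentration not given here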
[3] = P. aeruginosa biofilm formation inhibitors, primary screen, PAO1 strain, BacTiter-Glo luminescence, LB-PBS (AID 1144); conditions: 12 h, higher = more signal
[4] = CREB reporter modulators without forskolin, primary screen, cell-based, PC12, CRE-LacZ reporter, unstimulated (AID 1145); conditions: no forskolin, luminescence, 4.5 h, higher = more signal, called active from +8 up or from −8 down
[5] = CREB reporter modulators under forskolin, primary screen, cell-based, PC12, CRE-LacZ reporter, forskolin-stimulated (AID 1146); conditions: luminescence, 4.5 h, higher = more signal, called active from +8 up or from −8 down;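 note: PC12 cells with 6xCRE LacZ reporter stimulated by forskolin 10 µM; beta-galactosidase reporter signal reflecting CREB driven transcription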
[6] = biological target: Streptavidin (Streptomyces avidinii) (UniProt P22629); experiment: streptavidin binders on small-molecule microarray, primary screen, artefact control for SMM compound annotation, biophysical, 635/667 nm fluorescence (AID 1147); conditions: streptavidin binding, higher = more signal;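 note: signal reflects streptavidin binding to arrayed compounds as a control protein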
Streptavidin (Streptomyces avidinii), sequence (P22629 whole entry, looked up): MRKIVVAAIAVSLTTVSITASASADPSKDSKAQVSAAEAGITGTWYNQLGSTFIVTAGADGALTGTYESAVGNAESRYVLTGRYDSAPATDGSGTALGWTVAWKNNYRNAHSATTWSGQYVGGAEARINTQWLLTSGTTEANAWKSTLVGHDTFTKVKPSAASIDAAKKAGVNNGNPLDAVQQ

[7] = small-molecule binders of probe aInhba, primary screen, biochemical, small-molecule microarray, 635/667 nm fluorescence (AID 1148); conditions: higher = more signal;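 note: score merges 667nm spot fluorescence with signal-to-noise for antibody binding to printed compounds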
Torsin-1A (Homo sapiens) [8] = biological target: Torsin-1A (Homo sapiens) (UniProt O14656); experiment: torsin A binders from cell lysate, primary screen, small-molecule microarray, wild-type, 635/667 nm (AID 1149); conditions: COS7 hTOR1A-WT lysate, 635 nm fluorescence, higher = more signal
Torsin-1A (Homo sapiens), sequence (O14656 whole entry, looked up): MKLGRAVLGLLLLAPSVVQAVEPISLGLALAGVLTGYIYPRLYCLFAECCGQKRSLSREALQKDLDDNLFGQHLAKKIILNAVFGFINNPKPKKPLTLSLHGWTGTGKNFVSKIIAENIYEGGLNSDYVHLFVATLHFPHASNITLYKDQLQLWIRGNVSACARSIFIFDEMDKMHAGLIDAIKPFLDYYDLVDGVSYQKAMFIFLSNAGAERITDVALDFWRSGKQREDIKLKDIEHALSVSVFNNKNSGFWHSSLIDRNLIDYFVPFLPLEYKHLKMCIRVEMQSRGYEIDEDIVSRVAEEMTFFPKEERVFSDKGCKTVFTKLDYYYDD

Torsin-1A (Homo sapiens) [9] = biological target: Torsin-1A (Homo sapiens) (UniProt O14656); experiment: small-molecule binders of mutant TOR1A in lysate, primary screen, cell lysate, small-molecule microarray, COS7 lysate, 635/667 nm fluorescence (AID 1150); conditions: COS7 hTOR1A mutant lysate, 635 nm fluorescence, higher = more signal;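 note: score pools 667 nm emission and signal to noise measuring lysate protein binding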
[10] = system: Sonic hedgehog protein (Shh); experiment: small-molecule binders of Shh protein, primary screen, biochemical, small-molecule microarray, 635/667 nm fluorescence (AID 1151); conditions: small-molecule microarray binding, 635 nm fluorescence; higher = more signal;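 note: Shh protein binding to compounds spotted on small-molecule microarray slides; score combines spot fluorescence intensity with signal-to-noise across triplicate slides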
[11] = E. coli DRC41 culture turbidity changes, primary screen, E. coli filamentation inducer project, strain DRC41, OD650, 48 h (AID 1152);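 note: E. coli MC1000 strain DRC41 lacking acrAB efflux pump and sulA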; conditions: E. coli DRC41 (acrAB sulA), higher = more signal, called active from +8 up or from −8 down
[12] = small-molecule binders of probe aLefty1, primary screen, biochemical, small-molecule microarray, 635/667 nm fluorescence (AID 1153); conditions: higher = more signal;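 note: score merges spot fluorescence with signal-to-noise ratio from the scanned slide images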
[13] = PSAC antagonists in infected red cells, primary screen, cell-based, P. falciparum Indochina, OD700, 1 h (AID 1154); conditions: P. falciparum Indochina infected RBC osmotic lysis, higher = more signal, called active from +8 up or from −8 down
[14] = PSAC antagonists in infected red cells, primary screen, cell-based, P. falciparum Indochina, OD700, 2 h (AID 1155);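 note: lysis reports solute entry through the parasite surface anion channel PSAC; channel blockers reduce lysis of infected cells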; conditions: P. falciparum Indochina infected erythrocytes, osmotic lysis OD700; higher = more signal, called active from +8 up or from −8 down
[15] = osmotic lysis modulators in infected erythrocytes, primary screen, PSAC antagonist project, cell-based, P. falciparum Indochina, OD700, 3 h (AID 1156); conditions: higher = more signal, called active from +8 up or from −8 down
[16] = PSAC antagonists in infected red cells, primary screen, cell-based, P. falciparum Indochina, OD700, 18 h (AID 1157); conditions: P. falciparum Indochina infected erythrocytes, osmotic lysis OD700, 18 h; higher = more signal, called active from +8 up or from −8 down
[17] = modulators of S6 phosphorylation in cells, primary screen, cell-based, A549, cytoblot, luminescence, serum-stimulated (AID 1158); conditions: A549 phospho-S6 cytoblot, 5 h, higher = more signal;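 note: serum-stimulated A549 lung adenocarcinoma cells; signal is phosphorylated S6 detected by cytoblot immunostaining with HRP secondary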
[18] = biological target: NADPH oxidase 2 (Homo sapiens) (UniProt P04839); experiment: NOX2-dependent H2O2 signal modulators, primary screen, NOX inhibitor project, cell-based, HEK293-NOX2, PMA-stimulated, Amplex Red fluorescence (AID 1159); conditions: 45 min, higher = more signal, called active from +8 up or from −8 down; note: test concentration not given here
NADPH oxidase 2 (Homo sapiens), sequence (P04839 whole entry, looked up): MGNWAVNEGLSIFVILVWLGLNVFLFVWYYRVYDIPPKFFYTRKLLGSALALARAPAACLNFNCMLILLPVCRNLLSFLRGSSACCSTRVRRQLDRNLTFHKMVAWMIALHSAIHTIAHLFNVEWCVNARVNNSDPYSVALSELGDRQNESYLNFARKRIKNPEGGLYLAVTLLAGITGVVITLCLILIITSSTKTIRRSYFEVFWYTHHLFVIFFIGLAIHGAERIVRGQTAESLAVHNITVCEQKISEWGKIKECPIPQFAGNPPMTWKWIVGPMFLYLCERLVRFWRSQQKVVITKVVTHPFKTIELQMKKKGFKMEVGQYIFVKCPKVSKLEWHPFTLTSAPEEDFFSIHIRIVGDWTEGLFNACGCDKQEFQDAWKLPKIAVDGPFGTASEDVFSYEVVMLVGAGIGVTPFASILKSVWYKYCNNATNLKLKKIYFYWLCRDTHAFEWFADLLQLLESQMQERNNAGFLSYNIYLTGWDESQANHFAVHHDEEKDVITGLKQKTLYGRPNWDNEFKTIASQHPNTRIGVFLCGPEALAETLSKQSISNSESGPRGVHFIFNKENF

[19] = biological target: NADPH oxidase 4 (Homo sapiens) (UniProt Q9NPH5); experiment: NOX4-dependent H2O2 signal modulators, primary screen, NOX inhibitor project, cell-based, HEK293-NOX4, tetracycline-induced, Amplex Red fluorescence (AID 1160); conditions: 45 min, higher = more signal, called active from +8 up or from −8 down
NADPH oxidase 4 (Homo sapiens), sequence (Q9NPH5 whole entry, looked up): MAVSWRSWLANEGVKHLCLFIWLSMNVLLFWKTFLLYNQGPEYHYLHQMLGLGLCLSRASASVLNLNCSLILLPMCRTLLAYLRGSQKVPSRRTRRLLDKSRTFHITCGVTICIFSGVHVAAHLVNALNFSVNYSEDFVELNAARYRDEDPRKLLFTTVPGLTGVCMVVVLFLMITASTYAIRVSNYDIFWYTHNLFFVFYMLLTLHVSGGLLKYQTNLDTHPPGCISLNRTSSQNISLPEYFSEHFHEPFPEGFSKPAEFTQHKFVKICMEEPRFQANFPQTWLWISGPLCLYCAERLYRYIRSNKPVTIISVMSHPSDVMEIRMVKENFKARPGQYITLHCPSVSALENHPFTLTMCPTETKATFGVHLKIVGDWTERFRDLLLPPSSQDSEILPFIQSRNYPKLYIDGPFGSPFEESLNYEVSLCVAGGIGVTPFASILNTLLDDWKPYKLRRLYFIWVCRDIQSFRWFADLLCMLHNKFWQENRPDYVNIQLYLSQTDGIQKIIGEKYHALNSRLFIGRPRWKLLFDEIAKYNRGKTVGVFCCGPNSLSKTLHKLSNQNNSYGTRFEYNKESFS

[20] = biological target: NADPH oxidase 5 (Homo sapiens) (UniProt Q96PH1); experiment: NOX5-dependent H2O2 signal modulators, primary screen, NOX inhibitor project, cell-based, HEK293-NOX5, Amplex Red fluorescence (AID 1161); conditions: HEK293-NOX5, ionomycin, 45 min, higher = more signal
NADPH oxidase 5 (Homo sapiens), sequence (Q96PH1 whole entry, looked up): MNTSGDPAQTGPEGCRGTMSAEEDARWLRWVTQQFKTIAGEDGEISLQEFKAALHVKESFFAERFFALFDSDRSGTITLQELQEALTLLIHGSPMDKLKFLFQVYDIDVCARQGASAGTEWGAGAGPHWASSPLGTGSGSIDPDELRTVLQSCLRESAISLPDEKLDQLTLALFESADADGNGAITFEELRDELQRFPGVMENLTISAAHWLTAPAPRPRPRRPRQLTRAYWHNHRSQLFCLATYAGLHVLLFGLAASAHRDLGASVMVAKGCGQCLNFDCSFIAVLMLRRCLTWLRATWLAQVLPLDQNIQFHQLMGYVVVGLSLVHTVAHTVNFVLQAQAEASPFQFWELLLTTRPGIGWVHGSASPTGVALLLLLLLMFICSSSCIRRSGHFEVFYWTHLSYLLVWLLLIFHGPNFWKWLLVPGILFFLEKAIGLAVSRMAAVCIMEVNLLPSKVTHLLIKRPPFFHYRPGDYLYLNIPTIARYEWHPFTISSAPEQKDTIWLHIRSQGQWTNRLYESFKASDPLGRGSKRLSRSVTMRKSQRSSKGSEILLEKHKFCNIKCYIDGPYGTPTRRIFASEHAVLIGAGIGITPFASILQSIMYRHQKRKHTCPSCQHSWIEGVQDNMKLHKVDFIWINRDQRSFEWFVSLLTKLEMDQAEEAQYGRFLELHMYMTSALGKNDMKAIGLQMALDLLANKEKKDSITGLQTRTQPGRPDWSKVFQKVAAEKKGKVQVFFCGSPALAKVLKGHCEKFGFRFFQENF

Row | Structure (SMILES) | composite z-score [1] | z-score [2] | z-score [3] | z-score [4] | z-score [5] | composite z-score [6] | composite z-score [7] | composite z-score (Torsin-1A (Homo sapiens) [8]) | composite z-score (Torsin-1A (Homo sapiens) [9]) | composite z-score [10] | z-score [11] | composite z-score [12] | z-score [13] | z-score [14] | z-score [15] | z-score [16] | z-score [17] | z-score [18] | z-score [19] | z-score [20]
1 | O=C1O[C@H](c2ccccc2)[C@H](c2ccccc2)N2[C@H]1[C@@H](C(=O)N1CCCCCCC1)[C@]1(C(=O)Nc3ccc(C#CC4(O)CCCCCC4)cc31)[C@H]2c1ccccc1OCCO | 2.32 | -3.52 (inactive) | -0.41 (inactive) | 0.335 (inactive) | -0.0926 (inactive) | 4.02 | 1.97 | 3.75 | 3.55 | 2.09 | -0.0659 (inactive) | 2.87 | 0.707 (inactive) | 0.216 (inactive) | -0.168 (inactive) | 0.614 (inactive) | 0.43 | 0.643 (inactive) | 0.485 (inactive) | 1.56
2 | C=CCN1C(=O)[C@]2(O[C@H](CCO)[C@@H]([Si](C)(C)c3ccc(OC)cc3)[C@@H]2C)c2cc(NC(=O)c3ccc(OC)cc3)ccc21 | 0.211 | -7.99 (inactive) | -0.236 (inactive) | 15.2 (active) | -1.43 (inactive) | 0.535 | 0.0541 | 0.598 | 0.726 | 2.11 | -1.25 (inactive) | 0.0494 | 7.31 (inactive) | 2.69 (inactive) | -0.357 (inactive) | 1.3 (inactive) | -0.309 | -3.97 (inactive) | -0.48 (inactive) | 1.38
3 | C=CCC(OC(C)=O)[C@@H]1[C@@H](N(Cc2ccc(-c3cccc(C(F)(F)F)c3)o2)C(=O)c2cccc3ccccc23)c2cc(OCCCO)ccc2N1C(=O)Cc1ccc(OC)cc1 (stereo not given in full) | -0.307 | -2.29 (inactive) | 0.302 (inactive) | -0.593 (inactive) | 0.0843 (inactive) | -0.551 | -0.102 | -0.577 | 0.264 | 0.439 | 0.386 (inactive) | -0.0818 | 1.62 (inactive) | 0.753 (inactive) | 1.94 (inactive) | 0.702 (inactive) | 0.461 | -3.21 (inactive) | -1.73 (inactive) | -1.49
4 | CC(CO)N1C(=O)[C@@H]2[C@H]3C(=O)OCC=C[C@H]3OC23C=CCN(c2ccc(Cl)cc2)C(=O)[C@@H]13 (stereo not given in full) | -0.691 | 0.359 (inactive) | 2.78 (inactive) | 0.866 (inactive) | 0.154 (inactive) | -2.13 | -0.26 | -2.73 | -2.95 | -0.721 | 0.458 (inactive) | -0.283 | -0.499 (inactive) | -0.219 (inactive) | 0.639 (inactive) | 0.0119 (inactive) | -0.172 | 0.8 (inactive) | 0.28 (inactive) | 1.34
5 | CN(C)C(=O)[C@@]1(Cc2ccccc2)COC(c2ccc(OCCCO)cc2)=N1 | -0.243 | -2.58 (inactive) | 0.59 (inactive) | 1.74 (inactive) | -1.3 (inactive) | 0.142 | -0.661 | 0.0565 | -0.22 | -0.618 | 1.54 (inactive) | -0.57 | 20.9 (active) | 3.73 (inactive) | 2.46 (inactive) | 1.09 (inactive) | 0.0912 | -1.26 (inactive) | 0.108 (inactive) | -1.21
6 | O=C(NCCN1CCOCC1)[C@@H]1c2ccccc2C(=O)N(Cc2ccccc2)[C@H]1c1ccc(CO)cc1 | -0.817 | -1.62 (inactive) | -0.996 (inactive) | 0.145 (inactive) | -0.674 (inactive) | 1.49 | -0.0719 | -1.46 | -0.21 | -1.67 | 0.347 (inactive) | -0.101 | 1.23 (inactive) | -0.222 (inactive) | 0.766 (inactive) | -0.0161 (inactive) | -0.214 | -1.71 (inactive) | -0.652 (inactive) | -2.89
7 | COc1cc2c(cc1O)C(c1cccs1)N(Cc1sc3ccccc3c1Cl)CC2 (stereo not given) | 0.702 | -2.5 (inactive) | 0.546 (inactive) | -0.141 (inactive) | 0.93 (inactive) | 1.64 | 0.122 | 1.43 | 1.56 | 0.953 | -1.49 (inactive) | 0.0479 | 10.4 (active) | 3.63 (inactive) | -0.333 (inactive) | 2.24 (inactive) | -0.511 | -3.92 (inactive) | -2.48 (inactive) | -3.48
8 | O=C1OCCC/C=C\[C@H]2OC34C=CCN(c5ccc6ccccc6c5)C(=O)[C@H]3N(CCCO)C(=O)[C@@H]4C12 (stereo not given in full) | -0.482 | 0.187 (inactive) | 2.06 (inactive) | 2.9 (inactive) | -0.942 (inactive) | -1.3 | -0.21 | -0.553 | -1.1 | -0.339 | -0.52 (inactive) | -0.366 | 3.21 (inactive) | 0.571 (inactive) | -0.276 (inactive) | 0.187 (inactive) | 0.688 | 2.08 (inactive) | 1.14 (inactive) | 2.53

Reference: PubChem BioAssay
